# The source made the active and inactive calls.
# Columns and labels:
# [1] = A549 cell viability effects, profiling panel, calcein-AM fluorescence, 48 h, basal (AID 1162); settings: higher = more signal
# [2] = adipocyte viability effects, profiling panel, cell-based, 3T3-L1 adipocytes, calcein-AM fluorescence, 48 h, basal (AID 1163); settings: 3T3-L1 adipocytes viability, higher = more signal
# [3] = HepG2 cell viability effects, profiling panel, calcein-AM fluorescence, 48 h, basal (AID 1164); settings: higher = more signal
# [4] = MM1S cell viability effects, profiling panel, calcein-AM fluorescence, 48 h, basal (AID 1165); settings: higher = more signal;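 note: viability of MM1S multiple myeloma cells under basal unstimulated conditions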
# [5] = basal RPMI8226 viability, no added stimulus, profiling panel, cell-based, calcein-AM fluorescence, 48 h, PK04 Diversity Set (AID 1166); settings: RPMI8226 myeloma viability, higher = more signal;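 note: cells grown under basal conditions without added stimulus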
# [6] = basal HepG2 mitochondrial membrane potential changes, profiling panel, cell-based, JC-1 fluorescence, 24 h, 100 nL compound (AID 1167); settings: higher = more signal
# [7] = basal 3T3-L1 adipocyte mitochondrial potential changes, profiling panel, cell-based, JC-1 fluorescence, 3T3-L1 adipocytes, 24 h, 100 nL compound (AID 1168); settings: JC-1 mitochondrial fluorescence, higher = more signal, called active from +8 up or from −8 down
# [8] = basal RPMI8226 mitochondrial membrane potential changes, profiling panel, cell-based, JC-1 fluorescence, 24 h, 100 nL compound (AID 1169); settings: RPMI8226 myeloma, JC-1 mitochondrial potential fluorescence, higher = more signal
# [9] = basal MM1S mitochondrial membrane potential changes, profiling panel, cell-based, JC-1 fluorescence, 24 h, 100 nL compound (AID 1170); settings: higher = more signal
# [10] = A549 lung cancer cell viability effects, profiling panel, resazurin fluorescence, 24 h, PK04 Diversity Set (AID 1171); settings: higher = more signal, called active from +8 up or from −8 down
# Note: test concentration not given here.
SMILES,z-score [1],z-score [2],z-score [3],z-score [4],z-score [5],z-score [6],z-score [7],z-score [8],z-score [9],z-score [10]
C=C[C@@H](OC)[C@H](OC(=O)Nc1ccc(OC)cc1)c1ccc(O)c(F)c1,-0.705,0.792,-0.723,-2.17,-2.47,-2.82,-1.1 (inactive),-0.276,-0.0233,-0.0973 (inactive)
CC(C)c1ccc(NN2C(C(O)c3ccc(C#N)cc3)C=CC3C(=O)N(c4ccccc4)C(=O)C32)cc1 (stereo not given),-0.0204,-0.708,-0.21,-0.303,-0.0634,-1.22,-0.662 (inactive),0.629,0.179,-1.28 (inactive)
O=C1OCCC=C[C@H]2OC34C=CCN(c5ccc6ccccc6c5)C(=O)[C@H]3N(CCCO)C(=O)[C@@H]4C12 (stereo not given in full),0.167,1.41,-0.16,0.441,-0.556,-0.458,0.241 (inactive),-0.0315,-0.89,-0.391 (inactive)
C[N+](C)(C)CCCCCCNC(=O)[C@@H]1C[C@@H]2C(=O)N3CCC[C@H]3C(=O)N2[C@@H]1c1ccc(O)cc1,-0.134,-0.329,-0.526,-0.403,-0.106,-1,-0.362 (inactive),-0.101,-0.637,1.78 (inactive)
C=C(/C(=C/C[C@H](OC(=O)c1ccncc1)c1ccc(CO)o1)c1cnc2ccccc2c1)C(C)C,1.07,0.521,-0.181,-2.88,-1.25,-0.211,0.0957 (inactive),0.319,-0.161,0.208 (inactive)
CN(C)CCCCCCNC(=O)[C@@H]1C[C@@H]2C(=O)N3CCC[C@H]3C(=O)N2[C@@H]1c1cccc(OCCO)c1,-0.84,-0.314,-0.679,-0.592,-0.156,-1.06,0.444 (inactive),0.605,0.784,-0.954 (inactive)
Cc1ccc(C(C)CC(O)C2C=CC3C(=O)N(c4ccccc4)C(=O)C3N2Nc2ccccc2)o1 (stereo not given),-0.0446,0.001,0.179,-0.559,-1.69,-1.64,-0.279 (inactive),-0.178,-1.71,-0.706 (inactive)
CCCC=C(CCC)[C@@H](NS(=O)(=O)c1ccc(C(F)(F)F)cc1)c1ccccc1,-0.511,-0.217,-0.832,-0.266,-1.86,-4.98,-0.61 (inactive),-0.519,-1.51,0.221 (inactive)
COC(=O)C1=CC(CCCO)=CC(c2cccs2)N(C)C=C1C(=O)OC (stereo not given),-0.253,0.483,-0.818,0.347,0.959,-0.386,-0.195 (inactive),-0.294,0.549,-0.28 (inactive)
CC1CC/C=C\[C@H]2OC34C=CCN(Cc5ccccc5)C(=O)[C@H]3N(C(CO)C(C)C)C(=O)[C@@H]4C2C(=O)O1 (stereo not given in full),0.743,0.493,0.539,0.947,0.847,-0.213,0.000812 (inactive),-0.795,-0.0133,0.0401 (inactive)
O=C1O[C@@H](c2ccccc2)[C@@H](c2ccccc2)N2[C@@H](c3ccc(OCCO)cc3)[C@]3(C(=O)Nc4ccc(C#CC5=CCCCC5)cc43)[C@@H](C(=O)NC[C@H](O)c3ccccc3)[C@H]12,0.152,1.49,0.348,0.0056,-2.81,-1.93,-0.106 (inactive),-0.875,-1.24,-0.956 (inactive)
CN1C2C=C(CCCO)C(C3C(=O)N(C(N)=O)C(=O)C32)C1C1CC1 (stereo not given),0.0701,-0.0683,0.592,0.0641,-0.952,-0.486,0.0295 (inactive),0.192,0.238,-0.513 (inactive)
COCCOC(=O)N1C(=O)[C@@]2(c3cc(C#CC4=CCCCC4)ccc31)[C@H](C(=O)Nc1nc3ccccc3s1)[C@H]1C(=O)O[C@H](c3ccccc3)[C@H](c3ccccc3)N1[C@@H]2c1ccc(O)cc1,0.427,0.217,0.0981,-1.79,-1.62,-3.16,-0.762 (inactive),-0.404,-0.54,-0.353 (inactive)
[N-]=[N+]=Nc1ccccc1C[C@]1(C(=O)NCCN2CCOCC2)COC(c2ccc(OCCCO)cc2)=N1,1.84,0.0471,1.31,0.534,0.586,0.157,0.959 (inactive),-0.264,-0.422,0.887 (inactive)
C=CCNC(=O)[C@@H]1[C@H]2C(=O)O[C@H](c3ccccc3)[C@H](c3ccccc3)N2[C@H](c2ccccc2OCCO)[C@@]12C(=O)N(C(=O)OCCOC)c1ccc(C#CC3(O)CCCCCC3)cc12,-0.21,1.21,-1.27,-2.55,-3.61,-0.746,-0.389 (inactive),-0.816,-0.761,-0.628 (inactive)
CC(C)C(CO)N1C(=O)[C@@H]2[C@H]3C(=O)OCC=C[C@H]3OC23C=CCN(c2ccc(Cl)cc2)C(=O)[C@@H]13 (stereo not given in full),-0.713,0.556,0.813,1.04,-0.356,0.465,0.959 (inactive),-0.212,0.497,0.504 (inactive)
N#Cc1ccc(NN2C(C(O)c3ccc(Br)cc3)C=CC3C(=O)N(c4ccccc4)C(=O)C32)cc1 (stereo not given),0.647,0.0175,1.11,-0.615,0.201,-0.574,0.507 (inactive),0.244,0.0172,-0.421 (inactive)
CCCC[C@@H](O)C1=C(COC)C[C@H]2C(=O)N(Cc3ccccc3)C(=O)[C@H]2[C@H]1CO,0.449,-1,1.35,0.887,0.105,-0.0934,0.0385 (inactive),-0.851,-1.35,0.0943 (inactive)
CC(C)[Si](C#C[Si](C(C)C)(C(C)C)C(C)C)(O[C@H](c1ccccc1)c1cn(Cc2ccccc2)nn1)C(C)C,-0.491,-0.224,0.732,1.01,0.798,1.63,-0.703 (inactive),0.294,-0.888,1.77 (inactive)
C=CCC(OC(C)=O)[C@@H]1[C@@H](N(Cc2cc3ccccc3o2)C(=O)Cc2ccc(F)cc2)c2cc(OCCCO)ccc2N1C(=O)Cc1ccc2ccccc2c1 (stereo not given in full),0.181,-0.136,0.766,-0.082,-0.759,1.22,-0.683 (inactive),-0.311,1.19,0.0336 (inactive)
CCOC(=O)C=Cc1cccc(C)c1O,-0.877,0.407,-0.833,-0.536,-0.731,-0.768,-0.0308 (inactive),-0.642,-1.16,-0.871 (inactive)
COCCOC(=O)N1C(=O)[C@@]2(c3cc(C#CC4=CCCCC4)ccc31)[C@H](c1ccccc1OCCO)N1[C@H](c3ccccc3)[C@H](c3ccccc3)OC(=O)[C@H]1[C@@H]2C(=O)N1CCN(c2ncccn2)CC1,-1.17,0.956,0.195,-0.118,-1.92,0.259,2.14 (inactive),-0.423,-1.19,0.753 (inactive)
C=C(/C(=C/C[C@H](OC(C)=O)c1ccc(CO)o1)c1cnc2ccccc2c1)C(C)C,-0.166,0.283,-0.7,-1.36,-1.47,-1.36,-0.524 (inactive),0.867,0.246,0.643 (inactive)
CC(c1ccccc1)C(O)C1C=CC2C(=O)N(C)C(=O)C2N1Nc1ccccc1 (stereo not given),-0.227,-0.856,0.36,-2.65,-0.435,-0.624,-0.83 (inactive),0.446,-0.527,-0.183 (inactive)
COc1cc(NN2C(C(O)c3cc(OC)c(OC)c(OC)c3)C=CC3C(=O)N(C)C(=O)C32)cc(OC)c1OC (stereo not given),-0.991,-0.919,-0.122,-0.147,-0.176,-1.09,-1.04 (inactive),0.729,-0.417,-0.4 (inactive)
Cc1ccc(S[C@]2(C(=O)NC(C)C)CC(=O)N(Cc3cc(C(F)(F)F)cc(C(F)(F)F)c3)[C@@H]2c2ccc(CO)cc2)cc1,0.15,-0.312,-0.286,0.395,0.392,-0.387,-0.5 (inactive),-0.555,-0.129,0.271 (inactive)
COC(=O)[C@@]1(Cc2ccc(OC)cc2)[C@H]2c3cc(C(=O)N4CCCC4)n(CCc4c[nH]c5ccc(OC)cc45)c3C[C@H]2CN1C(=O)c1ccccc1,-1.19,-0.791,-0.636,-1.52,-3.62,-0.205,-1.04 (inactive),-0.819,-1.86,-2.3 (inactive)
Cc1ccc(S[C@]2(C(=O)NCc3ccccc3)CC(=O)N(C3CCCCC3)[C@@H]2c2ccc(CO)cc2I)cc1,-0.0709,0.183,0.398,-1.93,-3.39,0.521,0.97 (inactive),-0.464,-1.62,-0.99 (inactive)
CC(=O)NCCCC[C@@H]1NC(=O)[C@@H]2C[C@H](C(=O)NCCCCCN)[C@H](c3cccc(OCCO)c3)N2C1=O,1.3,0.749,0.74,0.151,1.3,0.0102,0.608 (inactive),-0.721,-0.0434,0.914 (inactive)

# From PubChem BioAssay
